Results on 58 compounds are retold here after the antibiotic and cytotoxicity screens of Wong et al. (2023).

About 3,300 (8.5%) of roughly 39,000 compounds were called active. The full list was thinned out, with actives kept by preference.

The experiment has as its system HepG2. The experiment in a line: cytotoxicity call (relative viability < 0.9). The note with it: 10 µM.
Consider `C[C@H](CO)N1C[C@H](C)[C@@H](CN(C)S(=O)(=O)c2ccccc2)Oc2ncc(-c3cccc(C(=O)N(C)C)c3)cc2C1=O`, for which the cytotoxicity call was “inactive”. `CNC(=O)[C@H]1O[C@@H](n2cnc3c(NCc4cccc(I)c4)ncnc32)[C@H](O)[C@@H]1O`: the cytotoxicity call was “inactive”. As to `CC(C)NC(=O)[C@H]1CC[C@@H](n2c(NC(=O)c3ccc(F)cc3)nc3ccc(CN4CCC(C(C)(C)O)CC4)cc32)CC1`, the cytotoxicity call was “active”.

Turning to `COCCNC(=O)C[C@H]1CC[C@@H]2[C@H](COC[C@H](O)CN2S(=O)(=O)c2ccccc2C)O1`, the cytotoxicity call is “inactive”. For `C[C@H](CO)N1C[C@H](C)[C@H](CN(C)S(=O)(=O)c2cccs2)Oc2ccc(NC(=O)CCN3CCOCC3)cc2CC1=O`, the cytotoxicity call was “inactive”. For the compound `C=CCSC1=N[C@@]2(COCc3ccc(OC)cc3)Oc3ccccc3[C@H]([C@H]2CO[Si](C)(C)C(C)(C)C)N1C(=O)c1ccccc1`, the cytotoxicity call is “inactive”. For the compound `CC(=O)NCCCS(=O)(=O)O`, the cytotoxicity call is “inactive”. `C[C@@H]1CCCCO[C@H](CN(C)Cc2ccc(Cl)c(Cl)c2)[C@H](C)CN([C@@H](C)CO)C(=O)c2cc(NC(=O)Nc3ccc4c(c3)OCO4)ccc2O1`: the cytotoxicity call is “active”. With `COC(=O)[C@@]12CCC(C)(C)C[C@@H]1[C@@H]1C(=O)C=C3[C@]4(C)C=C(C#N)C(=O)C(C)(C)[C@H]4CC[C@]3(C)[C@@]1(C)CC2`, the cytotoxicity call is “active”. The same measure for `CC1C2CCC3C4CC=C5CC(N(C)C)CCC5(C)C4CCC32CN1C` (stereo not drawn): “active”. Consider `C[C@@H]1CN([C@H](C)CO)C(=O)c2cc(NC(=O)Nc3ccc4c(c3)OCO4)ccc2O[C@@H]1CN(C)C(=O)Nc1cccc2ccccc12`, for which the cytotoxicity call was “inactive”.

In the case of `CCc1nc2ccc(C(=O)N3CCN(C(=O)c4ccco4)CC3)cn2c1N(C)C(=O)COc1ccccc1`, the cytotoxicity call is “inactive”. Regarding `C[C@@H]1CN([C@@H](C)CO)C(=O)Cc2cc(NC(=O)Cc3cn(C)c4ccccc34)ccc2O[C@H]1CN(C)Cc1ccc(C(F)(F)F)cc1`, the cytotoxicity call was “active”. On to `C[C@H](CO)N1C[C@H](C)[C@@H](CN(C)C(=O)c2ccccn2)Oc2cc(C#Cc3ccccc3)ccc2S1(=O)=O`, for which the cytotoxicity call was “inactive”. `O=C(NN1CCCCC1)c1nn(-c2ccc(Cl)cc2Cl)c(-c2ccc(C#Cc3ccc(C(F)(F)F)cc3)s2)c1CNS(=O)(=O)N1CCCC1`: the cytotoxicity call was “inactive”. For `C[C@H](CO)N1C[C@H](C)[C@H](CN(C)S(C)(=O)=O)Oc2ccc(NC(=O)c3ccncc3)cc2CC1=O`, the cytotoxicity call is “inactive”. With `Cc1noc(C)c1NC(=O)Nc1ccc2c(c1)C(=O)N([C@H](C)CO)C[C@H](C)[C@H](CN(C)S(=O)(=O)c1ccc(F)cc1)OCCCC[C@@H](C)O2`, the cytotoxicity call was “inactive”. For `C[C@@H]1CCCCO[C@@H](CN(C)S(=O)(=O)c2ccccc2)[C@@H](C)CN([C@H](C)CO)C(=O)c2cc(NC(=O)Nc3ccc4c(c3)OCO4)ccc2O1`, the cytotoxicity call was “inactive”. Take `C[C@@H]1CN([C@H](C)CO)C(=O)Cc2cc(NC(=O)Nc3ccc(C(F)(F)F)cc3)ccc2O[C@H]1CN(C)S(C)(=O)=O`: the cytotoxicity call was “inactive”.

Turning to `COCCOC(=O)N1C(=O)[C@@]2(c3cc(C#CCCO)ccc31)[C@H](C(=O)NC[C@H](O)c1ccccc1)[C@H]1C(=O)O[C@H](c3ccccc3)[C@H](c3ccccc3)N1[C@@H]2c1ccccc1OCCO`, the cytotoxicity call is “inactive”. Consider `COc1ccc(S(=O)(=O)Nc2ccc3c(c2)C(=O)N([C@@H](C)CO)C[C@H](C)[C@@H](CN(C)C(=O)Nc2cccc4ccccc24)O3)cc1`, for which the cytotoxicity call was “inactive”. As to `COc1ccc(NC(=O)N(C)C[C@H]2OCCCC[C@@H](C)Oc3ccc(NS(=O)(=O)c4ccc(F)cc4)cc3C(=O)N([C@@H](C)CO)C[C@@H]2C)cc1`, the cytotoxicity call was “inactive”. With `C[C@H](CO)N1C[C@H](C)[C@H](CN(C)S(=O)(=O)c2ccc(C#N)cc2)Oc2ncc(C#Cc3cccc(F)c3)cc2C1=O`, the cytotoxicity call is “inactive”. As to `O=C(O)CCN1C(=O)NC2(CCCC2)C1=O`, the cytotoxicity call is “inactive”. To `Cc1noc(C)c1S(=O)(=O)N(C)C[C@@H]1Oc2ccc(NC(=O)Cn3cnnn3)cc2CC(=O)N([C@@H](C)CO)C[C@@H]1C` belongs “inactive”. The same measure for `C[C@@H]1CCCCO[C@@H](CN(C)Cc2ccc(C(F)(F)F)cc2)[C@@H](C)CN([C@H](C)CO)C(=O)c2cc(NS(=O)(=O)c3ccc(F)cc3)ccc2O1`: “active”; for `C[C@@H]1CN([C@H](C)CO)C(=O)Cc2cc(NC(=O)Nc3cccc4ccccc34)ccc2O[C@@H]1CN(C)S(=O)(=O)c1ccc(Cl)cc1`: “inactive”; for `C[C@H]1CN([C@@H](C)CO)C(=O)Cc2cc(NC(=O)Cc3ccccc3)ccc2O[C@H]1CN(C)Cc1ccc(Cl)c(Cl)c1`: “active”.

On to `COc1ccc(S(=O)(=O)N(C)C[C@H]2Oc3c(cccc3N(C)C)C(=O)N([C@@H](C)CO)C[C@H]2C)cc1`, for which the cytotoxicity call is “inactive”. Regarding `CC(C)NC(=O)Nc1ccc2c(c1)C(=O)N(C)[C@@H]1CC[C@@H](CC(=O)NCc3ccc(F)cc3)O[C@@H]1CO2`, the cytotoxicity call is “inactive”. The same measure for `C[C@@H]1CN([C@@H](C)CO)C(=O)Cc2cc(NC(=O)Nc3cccc4ccccc34)ccc2O[C@@H]1CN(C)C(=O)NC1CCCCC1`: “active”. For the compound `C[C@@H]1CCCCO[C@@H](CN(C)S(=O)(=O)c2ccc(Cl)cc2)[C@@H](C)CN([C@@H](C)CO)C(=O)c2cc(NC(=O)Cc3ccccc3)ccc2O1`, the cytotoxicity call is “inactive”. To `Cc1ccc(C(=O)Nc2cccc(C(F)(F)F)c2)cc1Nc1nc(-c2cccnc2)nc2c1cnn2C` belongs “active”; to `COc1ccc(S(=O)(=O)Nc2ccc3c(c2)CC(=O)N([C@H](C)CO)C[C@@H](C)[C@H](CN(C)C)O3)cc1`, “inactive”. As to `Cc1noc(C)c1NC(=O)Nc1ccc2c(c1)C(=O)N([C@@H](C)CO)C[C@H](C)[C@H](CN(C)S(=O)(=O)c1ccc(F)cc1)OCCCC[C@H](C)O2`, the cytotoxicity call is “inactive”. To `Cc1ccc(S(=O)(=O)Nc2ccc3c(c2)C(=O)N([C@H](C)CO)C[C@H](C)[C@H](CN(C)S(=O)(=O)c2ccc(C)cc2)OCCCC[C@@H](C)O3)cc1` belongs “inactive”. For the compound `OCC1OC(OC2C(CO)OC(O)C(O)C2O)C(O)C(O)C1O` (stereo not drawn), the cytotoxicity call is “inactive”.

On to `COCC#Cc1cnc2c(c1)C(=O)N([C@H](C)CO)C[C@H](C)[C@H](CN(C)S(=O)(=O)c1ccccc1)O2`, for which the cytotoxicity call was “inactive”. To `CCCCCCC#C[Si](O[C@H](c1ccccc1)c1cn(Cc2cccc(Cl)c2)nn1)(C(C)C)C(C)C` belongs “inactive”; to `C[C@@H]1CN([C@H](C)CO)C(=O)c2cc(C#Cc3ccc(F)cc3)cnc2O[C@@H]1CN(C)CC1CCOCC1`, “inactive”; to `C[C@H]1CN([C@@H](C)CO)C(=O)Cc2cc(NS(=O)(=O)c3cn(C)cn3)ccc2O[C@H]1CN(C)C`, “inactive”. Turning to `C[C@@H]1CN([C@@H](C)CO)C(=O)c2ccccc2-c2ccccc2CO[C@H]1CN(C)Cc1ccccc1C(F)(F)F`, the cytotoxicity call is “inactive”.

Regarding `C[C@@H]1CN([C@H](C)CO)C(=O)Cc2cc(NC(=O)C3CC3)ccc2O[C@H]1CN(C)C(=O)Nc1ccc2c(c1)OCO2`, the cytotoxicity call was “inactive”. Regarding `O=c1nc(N2CCc3ccccc3C2)cn[nH]1`, the cytotoxicity call is “inactive”. Turning to `C[C@H](CO)N1C[C@H](C)[C@H](CN(C)C(=O)CCCN(C)C)OCCCC[C@H](C)Oc2ccc(NC(=O)Nc3ccc(F)cc3)cc2C1=O`, the cytotoxicity call was “inactive”.

In the case of `C[C@@H]1CCCCO[C@@H](CN(C)C(=O)Nc2cccc3ccccc23)[C@H](C)CN([C@H](C)CO)C(=O)c2cc(NS(=O)(=O)c3ccc(F)cc3)ccc2O1`, the cytotoxicity call is “active”. As to `COc1ccc(-c2cc(=O)c3c(O)c(OC)c(O[C@H]4O[C@H](CO[C@@H]5O[C@@H](C)[C@H](O)[C@@H](O)[C@H]5O)[C@@H](O)[C@H](O)[C@H]4O)cc3o2)cc1`, the cytotoxicity call was “inactive”. Turning to `C[C@@H]1CN([C@H](C)CO)C(=O)Cc2cc(NC(=O)Nc3ccccc3)ccc2O[C@H]1CN(C)Cc1ccc(Oc2ccccc2)cc1`, the cytotoxicity call is “active”. For `O=C(CN1CCOCC1)N[C@@H]1CC[C@H](CCNC(=O)Nc2cc(F)ccc2F)O[C@@H]1CO`, the cytotoxicity call is “inactive”. Take `O=C(N[C@@H]1CC[C@H](CCNS(=O)(=O)c2ccccc2)O[C@@H]1CO)c1cnccn1`: the cytotoxicity call was “inactive”. The same measure for `C[C@H](CO)N1C[C@H](C)[C@H](CN(C)Cc2ccc(Cl)c(Cl)c2)Oc2ccc(NS(=O)(=O)c3ccc(Cl)cc3)cc2CC1=O`: “active”; for `Nc1nc2nc[nH]c2c(=O)[nH]1`: “inactive”; for `Cc1cn([C@H]2O[C@@H](CO)[C@H](O)[C@H]2F)c(=O)[nH]c1=O`: “inactive”.

`C[C@@H]1CCCCO[C@@H](CN(C)C(=O)Nc2ccc(F)cc2)[C@@H](C)CN([C@H](C)CO)C(=O)c2cc(NC(=O)Cc3ccccc3)ccc2O1`: the cytotoxicity call was “inactive”. As for `C[C@H]1CN([C@@H](C)CO)C(=O)c2cc(NC(=O)Nc3ccc(C(F)(F)F)cc3)ccc2O[C@H]1CN(C)C(=O)Nc1ccc(C(F)(F)F)cc1`, the cytotoxicity call is “inactive”. With `COc1ccc2c3c([nH]c2c1)[C@@H](CO)N(C[C@]13CCN(CC1)Cc1ccccc1)C(=O)CN1CCOCC1`, the cytotoxicity call was “inactive”.

`C[C@@H]1CN([C@H](C)CO)C(=O)CCCn2nncc2CO[C@H]1CN(C)S(=O)(=O)c1ccc(Cl)cc1`: the cytotoxicity call is “inactive”. Consider `C=CCNC1=C2C[C@H](C)C[C@H](OC)[C@@H](O)[C@H](C)/C=C(\C)[C@H](OC(N)=O)[C@H](OC)/C=C/C=C(\C)C(=O)NC(=CC1=O)C2=O`, for which the cytotoxicity call is “active”.
